# Laboratory results reported in PubChem BioAssay (NCI).
# This is part of a sample that, as a whole, favours compounds with a hit. Of some 83,000 tested, about 20% had one in any assay.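 Values shown are percent growth following 48 h exposure of cells in 96-well plates to a single concentration of compound; below 10 was considered active.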 A number with no mark means an inactive call. The source made the active and inactive calls.
# How the values were obtained:
# Test in all cases: NCI-60 one-dose screen, 48 h (100 = growth as untreated, 0 = no growth, -100 = all killed)
# Conditions in all cases: 10 µM unless noted
# K-562 leukemia = system: K-562 leukemia
# MALME-3M melanoma = system: MALME-3M melanoma
# MDA-MB-231 breast = system: MDA-MB-231 breast
# RXF 393 renal = system: RXF 393 renal
# SF-268 CNS = system: SF-268 CNS
# SF-295 CNS = system: SF-295 CNS
# SF-539 CNS = system: SF-539 CNS
# UACC-257 melanoma = system: UACC-257 melanoma
# M14 melanoma = system: M14 melanoma
# HCT-15 colon = system: HCT-15 colon
# HT29 colon = system: HT29 colon
# SNB-75 CNS = system: SNB-75 CNS
# SNB-19 CNS = system: SNB-19 CNS
# U251 CNS = system: U251 CNS
# PC-3 prostate = system: PC-3 prostate
# UACC-62 melanoma = system: UACC-62 melanoma
# SK-MEL-28 melanoma = system: SK-MEL-28 melanoma
# SK-MEL-2 melanoma = system: SK-MEL-2 melanoma
# SK-MEL-5 melanoma = system: SK-MEL-5 melanoma
# LOX IMVI melanoma = system: LOX IMVI melanoma
Compound,growth (K-562 leukemia),growth (MALME-3M melanoma),growth (MDA-MB-231 breast),growth (RXF 393 renal),growth (SF-268 CNS),growth (SF-295 CNS),growth (SF-539 CNS),growth (UACC-257 melanoma),growth (M14 melanoma),growth (HCT-15 colon),growth (HT29 colon),growth (SNB-75 CNS),growth (SNB-19 CNS),growth (U251 CNS),growth (PC-3 prostate),growth (UACC-62 melanoma),growth (SK-MEL-28 melanoma),growth (SK-MEL-2 melanoma),growth (SK-MEL-5 melanoma),growth (LOX IMVI melanoma)
O=c1[nH]c2ccc(Cl)cc2cc1CSc1ccccc1Nc1nccc(-c2ccc(Cl)cc2)n1,71.6%,90.4%,94.3%,84.7%,81.5%,96.3%,89.1%,100%,102%,91.5%,109%,76.6%,95%,79.7%,69%,75.9%,106%,129%,–,–
O=C1Nc2ccc(Cl)cc2/C1=C/c1ccc(OCC(=O)c2ccc(Br)cc2)cc1,102%,84.5%,76.2%,114%,94%,99.9%,102%,100%,95.6%,99.2%,103%,75.7%,89.7%,98.3%,81.8%,83.4%,99.3%,–,–,–
COc1ccc(-c2nc3ccc(-c4nnc(SCC(=O)Nc5ccc(C(C)=O)cc5)o4)cc3[nH]2)cc1,85.6%,87.8%,94.7%,122%,104%,97.5%,81.6%,124%,91.9%,–,116%,92.6%,119%,104%,104%,96%,112%,134%,93.5%,108%
CN(C)CCCOc1c2ccc(Cl)cc2nc2c1oc1ccccc12,0.751% (active),-81.2% (active),-7.6% (active),-66% (active),-9.41% (active),-19.2% (active),-58.9% (active),-18.5% (active),-84.2% (active),–,-45.5% (active),-18.6% (active),5.62% (active),4.05% (active),5.27% (active),-73.8% (active),-76.4% (active),-87.6% (active),-97.9% (active),-84.8% (active)
CCOC(=O)c1c(NC(=O)c2cccc(C(F)(F)F)c2)sc2cc(O)ccc12,97.3%,92.4%,87.1%,113%,96.9%,102%,89.7%,108%,101%,92.8%,105%,73.4%,96%,98.9%,94.8%,97.9%,108%,–,–,–
COc1cc(/C=C/C(=O)c2cc(OC)c(OC)c(OC)c2)ccc1Oc1nc(NCCO)nc(N2CCOCC2)n1,8.97% (active),29%,19.4%,-25.7% (active),9.81% (active),12.6%,-5.48% (active),47.8%,-19.1% (active),-9.13% (active),-21.5% (active),15.2%,12.4%,-36.9% (active),37.7%,-4.12% (active),31.5%,-3.2% (active),–,–
COc1ccc(C(=O)/C=C/c2ccc(OCc3ccc(C)cc3)c(OC)c2)cc1OC,25.4%,87.8%,59%,103%,72.4%,75.2%,72.1%,80.3%,86.8%,34.4%,68.8%,72%,69.8%,49.9%,55.9%,54.5%,82.3%,94.3%,–,–
CN(C)c1ccc(/C=C2\Cc3c(F)ccc(Br)c3C2=O)cc1,98.4%,92.8%,90.8%,108%,101%,101%,97.5%,91.3%,92.1%,96.9%,104%,87.8%,93.1%,91.6%,92%,83.3%,97.4%,108%,–,–
CCOC(=O)c1sc(NCC(=O)Nc2cccc([N+](=O)[O-])c2)c(C(=O)OCC)c1C,5.97% (active),-63.7% (active),-24.5% (active),-74% (active),-25% (active),-77.5% (active),-35.1% (active),-6.79% (active),-73% (active),2.01% (active),-42.7% (active),-37.6% (active),-6.96% (active),-7.36% (active),-9.82% (active),-72.4% (active),-30.9% (active),-24% (active),–,–
NC(=O)c1c(NC(=O)c2ccc(C3CCCCC3)cc2)sc2c1CCC(=O)C2,3.87% (active),13.2%,15.6%,-2.51% (active),33.1%,18.9%,14.9%,12.2%,18%,4.53% (active),2.41% (active),43.2%,25.5%,10.7%,16.1%,26.4%,31.7%,–,–,–
COC(=O)c1ccc(NC(=S)N2CCc3ccc([N+](=O)[O-])cc3C2)cc1O,110%,95.4%,94.5%,110%,103%,102%,103%,109%,102%,99.7%,109%,112%,97.6%,111%,98.7%,99.2%,106%,122%,–,–
COc1ccc(Cc2nn(CC(=O)N/N=C/c3ccc(Cl)cc3)c(=O)c3c(C)noc23)cc1,96.3%,95%,76.2%,77.7%,83.9%,69.3%,58.7%,90.9%,89.9%,88.3%,92.4%,-4.27% (active),67.5%,71.4%,78.9%,99.2%,97.9%,90.8%,–,–
Cc1ccc2c(n1)C(=O)C(Cl)=C(Nc1cccc(C(C)C)c1)C2=O,3.49% (active),83.8%,45.8%,73.1%,80.9%,70.1%,80.7%,1.85% (active),44.7%,32.4%,97%,68.6%,71.7%,60.3%,57.9%,87.1%,63.1%,47.2%,–,–
CC1=C(C)C(=O)C(Nc2cccc(C(F)(F)F)c2)=C(Cl)C1=O,3.78% (active),94.4%,19%,97.8%,94.3%,96.2%,93.4%,78.5%,85.2%,65.7%,103%,66.5%,92.4%,79%,64.4%,80.2%,98.3%,85.8%,–,–
C/C(=C(/c1ccc(Cl)cc1)c1ccc(OCCN)cc1)c1ccc(C)cc1,90.8%,101%,94.4%,112%,100%,98.7%,93.8%,104%,102%,101%,111%,94.6%,92.6%,101%,94.6%,88.6%,99.6%,112%,–,–
CNC(=O)c1cc(-c2ccc(NC(=O)Nc3ccc(N4CCOCC4)c(C(F)(F)F)c3)cc2)nc2cccnc12,34.3%,60.7%,63.9%,-15.9% (active),80.2%,9.49% (active),30.1%,89.2%,77.2%,–,54.9%,67.6%,58.8%,43.7%,52.1%,64.3%,64.5%,67.8%,67.2%,31.1%
O=C(N/N=C/c1ccc([N+](=O)[O-])s1)c1[nH]c2ccc(Br)cc2c1-c1ccccc1,5.34% (active),14.8%,-24.1% (active),39.3%,36.4%,23.8%,-21.2% (active),58%,-34.5% (active),–,-22.4% (active),26.2%,27.1%,9.11% (active),26.5%,17.6%,38.5%,-19.4% (active),-76.6% (active),–
